In article PMC5540273 (PLoS ONE, 2017):
Like-named read-outs stand apart in the source and are kept apart here.

Legend:
Conditions in all cases: n = 1
ERBB2 = test system: ERBB2
ERBB3 = test system: ERBB3
ERBB4 = test system: ERBB4
ERK1 = test system: T1, ERK1
T1 construct: gene MAPK3

ERK2 = test system: T2, ERK2
T2 construct: gene MAPK1

ERK3 = test system: T3, ERK3
T3 construct: gene MAPK6

ERK4 = test system: T4, ERK4
T4 construct: gene MAPK4

ERK5 = test system: T5, ERK5
T5 construct: gene MAPK7

ERK8 = test system: T6, ERK8
T6 construct: gene MAPK15

ERN1 = test system: ERN1
FAK = test system: T7, FAK
T7 construct: gene PTK2

FER = test system: FER
FES = test system: FES
FGFR1 = test system: FGFR1
FGFR2 = test system: FGFR2
FGFR3 = test system: FGFR3
FGFR4 = test system: FGFR4
FGR = test system: FGR
FLT1 = test system: FLT1
FLT3-autoinhibited = test system: FLT3-autoinhibited
[1] = concentration: 1 μM, replicates: in singlicate
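Also: KINOMEscan kinase panel screen.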

With `Cn1cncc1-c1ccc2ncnc(Nc3ccc(OCc4ccccc4)cc3)c2c1` [GW320571] the “%Inh” value (ERBB2; [1]) was 99.4%, the “%Inh” value (ERBB3; [1]) was 43% and the “%Inh” value (ERBB4; [1]) was 61%. For the same compound, the “%Inh” value (ERK1; [1]) was 13%, the “%Inh” value (ERK2; [1]) was 10% and the “%Inh” value (ERK3; [1]) was 0%. For the same compound, the “%Inh” value (ERK4; [1]) was 0%, the “%Inh” value (ERK5; [1]) was 0% and the “%Inh” value (ERK8; [1]) was 25%. The “%Inh” value (ERN1; [1]) was 0%, the “%Inh” value (FAK; [1]) was 0% and the “%Inh” value (FER; [1]) was 25%. For the same compound, the “%Inh” value (FES; [1]) was 0%, the “%Inh” value (FGFR1; [1]) was 2% and the “%Inh” value (FGFR2; [1]) was 13%. For the same compound, the “%Inh” value (FGFR3; [1]) was 31%, the “%Inh” value (FGFR4; [1]) was 14% and the “%Inh” value (FGR; [1]) was 15%. The “%Inh” value (FLT1; [1]) was 27% and the “%Inh” value (FLT3-autoinhibited; [1]) was 0%.

For `Fc1cc(Cl)ccc1Nc1ccnc2cc(I)ccc12` [GW551191], the “%Inh” value (ERBB2; [1]) was 32%, the “%Inh” value (ERBB3; [1]) was 31% and the “%Inh” value (ERBB4; [1]) was 30%. The “%Inh” value (ERK1; [1]) was 0%, the “%Inh” value (ERK2; [1]) was 0% and the “%Inh” value (ERK3; [1]) was 5%. For the same compound, the “%Inh” value (ERK4; [1]) was 24%, the “%Inh” value (ERK5; [1]) was 0% and the “%Inh” value (ERK8; [1]) was 0%. The “%Inh” value (ERN1; [1]) was 2%, the “%Inh” value (FAK; [1]) was 0% and the “%Inh” value (FER; [1]) was 0%. For the same compound, the “%Inh” value (FES; [1]) was 0%, the “%Inh” value (FGFR1; [1]) was 8% and the “%Inh” value (FGFR2; [1]) was 18%. The “%Inh” value (FGFR3; [1]) was 0%, the “%Inh” value (FGFR4; [1]) was 5% and the “%Inh” value (FGR; [1]) was 30%. For the same compound, the “%Inh” value (FLT1; [1]) was 30% and the “%Inh” value (FLT3-autoinhibited; [1]) was 0%.

`COc1ccc2nc(-c3cccc(C)n3)nc(Nc3ccncc3)c2c1` [GSK204919] was tested, and the “%Inh” value (ERBB2; [1]) was 0%, the “%Inh” value (ERBB3; [1]) was 0% and the “%Inh” value (ERBB4; [1]) was 30%. For the same compound, the “%Inh” value (ERK1; [1]) was 2%, the “%Inh” value (ERK2; [1]) was 3% and the “%Inh” value (ERK3; [1]) was 10%. The “%Inh” value (ERK4; [1]) was 15%, the “%Inh” value (ERK5; [1]) was 0% and the “%Inh” value (ERK8; [1]) was 37%. For the same compound, the “%Inh” value (ERN1; [1]) was 0%, the “%Inh” value (FAK; [1]) was 0% and the “%Inh” value (FER; [1]) was 14%. The “%Inh” value (FES; [1]) was 17%, the “%Inh” value (FGFR1; [1]) was 0% and the “%Inh” value (FGFR2; [1]) was 7%. For the same compound, the “%Inh” value (FGFR3; [1]) was 20%, the “%Inh” value (FGFR4; [1]) was 20% and the “%Inh” value (FGR; [1]) was 27%. For the same compound, the “%Inh” value (FLT1; [1]) was 28% and the “%Inh” value (FLT3-autoinhibited; [1]) was 3%.

In the case of `Cc1cccc(-c2nc(Nc3cccc(C(N)=O)c3)c3ccccc3n2)n1` [GW876019], the “%Inh” value (ERBB2; [1]) is reported as 23%, the “%Inh” value (ERBB3; [1]) is reported as 50% and the “%Inh” value (ERBB4; [1]) is reported as 15%. For the same compound, the “%Inh” value (ERK1; [1]) was 0%, the “%Inh” value (ERK2; [1]) was 0% and the “%Inh” value (ERK3; [1]) was 22%. The “%Inh” value (ERK4; [1]) was 0%, the “%Inh” value (ERK5; [1]) was 0% and the “%Inh” value (ERK8; [1]) was 11%. For the same compound, the “%Inh” value (ERN1; [1]) was 17%, the “%Inh” value (FAK; [1]) was 0% and the “%Inh” value (FER; [1]) was 0%. The “%Inh” value (FES; [1]) was 25%, the “%Inh” value (FGFR1; [1]) was 0% and the “%Inh” value (FGFR2; [1]) was 17%. For the same compound, the “%Inh” value (FGFR3; [1]) was 1%, the “%Inh” value (FGFR4; [1]) was 0% and the “%Inh” value (FGR; [1]) was 58%. For the same compound, the “%Inh” value (FLT1; [1]) was 42% and the “%Inh” value (FLT3-autoinhibited; [1]) was 0%.

In the case of `Fc1cc(Cl)ccc1Nc1ccnc2cc(-c3ccc(CN4CCCCC4)o3)ccc12` [GW560116], the “%Inh” value (ERBB2; [1]) is reported as 1%, the “%Inh” value (ERBB3; [1]) is reported as 31% and the “%Inh” value (ERBB4; [1]) is reported as 4%. For the same compound, the “%Inh” value (ERK1; [1]) was 0%, the “%Inh” value (ERK2; [1]) was 0% and the “%Inh” value (ERK3; [1]) was 0%. The “%Inh” value (ERK4; [1]) was 8%, the “%Inh” value (ERK5; [1]) was 0% and the “%Inh” value (ERK8; [1]) was 0%. The “%Inh” value (ERN1; [1]) was 0%, the “%Inh” value (FAK; [1]) was 0% and the “%Inh” value (FER; [1]) was 5%. The “%Inh” value (FES; [1]) was 0%, the “%Inh” value (FGFR1; [1]) was 0% and the “%Inh” value (FGFR2; [1]) was 0%. The “%Inh” value (FGFR3; [1]) was 0%, the “%Inh” value (FGFR4; [1]) was 0% and the “%Inh” value (FGR; [1]) was 31%. The “%Inh” value (FLT1; [1]) was 15% and the “%Inh” value (FLT3-autoinhibited; [1]) was 0%.

With `Cc1ccc(NC(=O)Nc2cccc(C(F)(F)F)c2)cc1` [GSK955403] the “%Inh” value (ERBB2; 1 µM) was 0%, the “%Inh” value (ERBB3; 1 µM) was 17% and the “%Inh” value (ERBB4; 1 µM) was 0%. For the same compound, the “%Inh” value (ERK1; 1 µM) was 0%, the “%Inh” value (ERK2; 1 µM) was 0% and the “%Inh” value (ERK3; 1 µM) was 0%. The “%Inh” value (ERK4; 1 µM) was 0%, the “%Inh” value (ERK5; 1 µM) was 5% and the “%Inh” value (ERK8; 1 µM) was 0%. For the same compound, the “%Inh” value (ERN1; 1 µM) was 0%, the “%Inh” value (FAK; 1 µM) was 1% and the “%Inh” value (FER; 1 µM) was 0%. For the same compound, the “%Inh” value (FES; 1 µM) was 0%, the “%Inh” value (FGFR1; 1 µM) was 1% and the “%Inh” value (FGFR2; 1 µM) was 0%. For the same compound, the “%Inh” value (FGFR3; 1 µM) was 5%, the “%Inh” value (FGFR4; 1 µM) was 0% and the “%Inh” value (FGR; 1 µM) was 0%. The “%Inh” value (FLT1; 1 µM) was 23% and the “%Inh” value (FLT3-autoinhibited; 1 µM) was 0%.

In the case of `Cc1csc(-c2nc(Nc3ccncc3)c3ccccc3n2)n1` [GW869640], the “%Inh” value (ERBB2; [1]) is reported as 36%, the “%Inh” value (ERBB3; [1]) is reported as 40% and the “%Inh” value (ERBB4; [1]) is reported as 0%. For the same compound, the “%Inh” value (ERK1; [1]) was 13%, the “%Inh” value (ERK2; [1]) was 17% and the “%Inh” value (ERK3; [1]) was 4%. The “%Inh” value (ERK4; [1]) was 0%, the “%Inh” value (ERK5; [1]) was 0% and the “%Inh” value (ERK8; [1]) was 32%. For the same compound, the “%Inh” value (ERN1; [1]) was 27%, the “%Inh” value (FAK; [1]) was 3% and the “%Inh” value (FER; [1]) was 7%. For the same compound, the “%Inh” value (FES; [1]) was 10%, the “%Inh” value (FGFR1; [1]) was 17% and the “%Inh” value (FGFR2; [1]) was 6%. The “%Inh” value (FGFR3; [1]) was 6%, the “%Inh” value (FGFR4; [1]) was 16% and the “%Inh” value (FGR; [1]) was 7%. For the same compound, the “%Inh” value (FLT1; [1]) was 19% and the “%Inh” value (FLT3-autoinhibited; [1]) was 26%.

`CS(=O)(=O)c1ccc(-c2nc3n(c2-c2ccncc2)CCC3)cc1` [SKF-105942] was tested, and the “%Inh” value (ERBB2; [1]) was 32%, the “%Inh” value (ERBB3; [1]) was 0% and the “%Inh” value (ERBB4; [1]) was 0%. The “%Inh” value (ERK1; [1]) was 0%, the “%Inh” value (ERK2; [1]) was 0% and the “%Inh” value (ERK3; [1]) was 0%. For the same compound, the “%Inh” value (ERK4; [1]) was 100%, the “%Inh” value (ERK5; [1]) was 0% and the “%Inh” value (ERK8; [1]) was 0%. For the same compound, the “%Inh” value (ERN1; [1]) was 18%, the “%Inh” value (FAK; [1]) was 0% and the “%Inh” value (FER; [1]) was 1%. For the same compound, the “%Inh” value (FES; [1]) was 22%, the “%Inh” value (FGFR1; [1]) was 0% and the “%Inh” value (FGFR2; [1]) was 0%. The “%Inh” value (FGFR3; [1]) was 2%, the “%Inh” value (FGFR4; [1]) was 18% and the “%Inh” value (FGR; [1]) was 43%. The “%Inh” value (FLT1; [1]) was 11% and the “%Inh” value (FLT3-autoinhibited; [1]) was 0%.

For `Cn1ccc2ncnc(Oc3ccc(Nc4nc5ccccc5[nH]4)cc3)c21`, the “%Inh” value (ERBB2; [1]) was 3%, the “%Inh” value (ERBB3; [1]) was 0% and the “%Inh” value (ERBB4; [1]) was 0%. The “%Inh” value (ERK1; [1]) was 0%, the “%Inh” value (ERK2; [1]) was 2% and the “%Inh” value (ERK3; [1]) was 0%. The “%Inh” value (ERK4; [1]) was 0%, the “%Inh” value (ERK5; [1]) was 0% and the “%Inh” value (ERK8; [1]) was 0%. For the same compound, the “%Inh” value (ERN1; [1]) was 0%, the “%Inh” value (FAK; [1]) was 0% and the “%Inh” value (FER; [1]) was 0%. For the same compound, the “%Inh” value (FES; [1]) was 0%, the “%Inh” value (FGFR1; [1]) was 3% and the “%Inh” value (FGFR2; [1]) was 0%. The “%Inh” value (FGFR3; [1]) was 0%, the “%Inh” value (FGFR4; [1]) was 0% and the “%Inh” value (FGR; [1]) was 9%. The “%Inh” value (FLT1; [1]) was 0% and the “%Inh” value (FLT3-autoinhibited; [1]) was 0%.

`CC1=C(C(=O)Nc2cc3cn[nH]c3cc2F)C(c2ccc(C(F)(F)F)cc2)CC(=O)N1` (centres unmarked) [GSK429286] was tested, and the “%Inh” value (ERBB2; [1]) was 9%, the “%Inh” value (ERBB3; [1]) was 0% and the “%Inh” value (ERBB4; [1]) was 63%. For the same compound, the “%Inh” value (ERK1; [1]) was 8%, the “%Inh” value (ERK2; [1]) was 0% and the “%Inh” value (ERK3; [1]) was 14%. For the same compound, the “%Inh” value (ERK4; [1]) was 10%, the “%Inh” value (ERK5; [1]) was 0% and the “%Inh” value (ERK8; [1]) was 0%. For the same compound, the “%Inh” value (ERN1; [1]) was 2%, the “%Inh” value (FAK; [1]) was 0% and the “%Inh” value (FER; [1]) was 4%. The “%Inh” value (FES; [1]) was 0%, the “%Inh” value (FGFR1; [1]) was 0% and the “%Inh” value (FGFR2; [1]) was 3%. For the same compound, the “%Inh” value (FGFR3; [1]) was 17%, the “%Inh” value (FGFR4; [1]) was 8% and the “%Inh” value (FGR; [1]) was 24%. The “%Inh” value (FLT1; [1]) was 17% and the “%Inh” value (FLT3-autoinhibited; [1]) was 0%.
